Shown are actives, neighbours in structure and some others; about 0.63% of the full set was active somewhere.
gsp ag = gsp mutant agonism; AID 624287; 340,000 tested, 0.13% active; gsp mutant cells, cAMP HTRF, 30 min; Potency, µM (titrated, usually from 76.9 µM), hits mostly activators; active = well fitted activation curve with a large enough effect; inconclusive = small, poorly fitted or top-dose-only effect, or another doubt; inactive = no such curve, though single readings can be large or run the other way; cell line not stated here;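 note: phosphodiesterase inhibitor Ro 20-1724 added with compounds to block cAMP breakdown; nearly all actives have a fitted effect of over 60% in size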
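Cells stably selected in G418 were plated at 2000/well, grown 16-24 hr, then given compounds in DMSO with the PDE inhibitor […] (300 uM solution added) for 30 min at 37C; cAMP was read by HTRF.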
TCR act = activates T cell receptor signaling. primary human leukocytes, anti-CD3, IL-2 HTRF, 48 h. Potency, µM (highest dose often 9.22 µM), most hits filed as activators. 330,000 tested, under 10 active; active = well fitted activation curve with a large enough effect; inconclusive = small, poorly fitted or top-dose-only effect, or another doubt; inactive = no such curve, though single readings can be large or run the other way
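Human primary leukocytes + a-CD3 beads + cpd, 48 hr; IL-2 in supernatant by HTRF (ex 320nm / em 665nm). No co-stimulatory signal supplied.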
Pin1 inh = blocks the human prolyl isomerase Pin1; Q13526; Pin1 FP peptide displacement, HiFluor488, 10 min; Potency, µM (top dose mostly 115 µM), usual class: inhibitors; 390,000 tested, 0.009% active; AID 504891; active = well fitted inhibition curve with a large enough effect in the polarisation, with a control signal flat, not every such curve was filed as active; inconclusive = small, poorly fitted or top-dose-only effect, or effect the other way, or a change in a side signal; inactive = no such curve, though single readings can be large or run the other way; the % refers to the polarisation
Target sequence (Q13526 whole entry, looked up): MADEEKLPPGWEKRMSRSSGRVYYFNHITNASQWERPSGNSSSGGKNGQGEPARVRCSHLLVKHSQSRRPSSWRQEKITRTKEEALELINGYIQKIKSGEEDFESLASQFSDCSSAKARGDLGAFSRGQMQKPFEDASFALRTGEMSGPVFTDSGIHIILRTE
gsp antag = antagonizes gsp, the McCune-Albright syndrome mutation. gsp-mutant cells, cAMP HTRF, 30 min. Potency, µM (top dose mostly 76.9 µM), usual class: inhibitors. 340,000 tested, 0.4% active. AID 624288; calls by dose curve; cell line not stated here;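 note: intracellular cAMP measured with PDE inhibitor Ro 20-1724 present during compound exposure; nearly all actives have a fitted effect of over 65% in size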
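Measurement of cellular cAMP by homogeneous time-resolved fluorescence following a 30 min compound exposure at 37C. The PDE inhibitor […] was present throughout; the assay buffer was DPBS with 0.05% BSA and 0.005% Tween 20.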
TSHR antagonist = antagonists of human thyroid stimulating hormone receptor; TSHR-expressing cells, TSH-stimulated cAMP HTRF, 2 h; hits give low values; activity change, negative = inhibition, % at 11.5 µM; AID 504810; P16473; 330,000 tested, 0.2% active;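 active = activity change below a set negative limit, meaning inhibition stronger than a set level, cut at about -70% in these data; inconclusive = activity change between two set negative limits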
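TSHR-expressing cells were treated with compounds, then stimulated with TSH at EC80 (4nM final) for 2 hours at 37 deg C. Cellular cAMP was measured by HTRF competition between lysate cAMP and cAMP-d2 for a cryptate-labelled anti-cAMP antibody.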
A number is an active result; [ ] = remark or other dose.

`CCOP(=O)(OCC)C(NC(=O)Nc1ccc(C)c(Cl)c1)c1ccccc1` (centres undefined) gave gsp ag inactive[15.4 µM], TCR act inactive, Pin1 inh inactive, gsp antag inactive and TSHR antagonist inactive.
Screening COc1ccccc1NC(=O)C(C)OC(=O)c1cc2ccccc2[nH]1 (centres undefined) returned gsp ag inactive, TCR act inactive, Pin1 inh inactive, gsp antag 35µM and TSHR antagonist inconclusive.
Cc1cc(C(=O)COC(=O)CNS(=O)(=O)c2ccc3ccccc3c2)c(C)n1-c1ccccc1 was read as gsp ag inactive, TCR act inactive, Pin1 inh inactive, gsp antag inactive and TSHR antagonist inactive.
Screening N#C/C(=C\c1ccc(Oc2ccc(C(F)(F)F)cc2[N+](=O)[O-])cc1)c1nc2ccccc2[nH]1 returned gsp ag inactive, TCR act inactive, Pin1 inh inactive, gsp antag inactive and TSHR antagonist -71.
For CC1CCN(C(=O)C2CCCCN2S(=O)(=O)c2cccc([N+](=O)[O-])c2)CC1 (centres undefined) the results were gsp ag inactive, TCR act inactive, Pin1 inh inactive, gsp antag 50µM and TSHR antagonist inactive.
Screening CN(C)S(=O)(=O)c1ccc(-c2csc(N/N=C/c3ccco3)n2)cc1 returned gsp ag inactive[15.4 µM], TCR act inactive, Pin1 inh inactive, gsp antag 31.6µM and TSHR antagonist inactive.
For O=C(Nc1cc(Cl)ccc1O)c1snnc1-c1ccccc1 the results were gsp ag inactive, TCR act inactive, Pin1 inh inactive, gsp antag 22µM and TSHR antagonist inactive.
For Cc1noc(C)c1C(=O)Nc1nc(-c2ccc([N+](=O)[O-])cc2)cs1 the results were gsp ag inactive, TCR act inactive, Pin1 inh inactive, gsp antag 28.2µM and TSHR antagonist inactive.
For O=C(NC1CCN(Cc2ccccc2)C1)c1cccc(S(=O)(=O)N2CCOCC2)c1 (centres undefined) the results were gsp ag inactive, TCR act inactive, Pin1 inh inactive, gsp antag inactive and TSHR antagonist inactive.
O=C(Nc1nnc(C(F)(F)F)s1)C1COc2ccccc2O1 (centres undefined) was read as gsp ag inactive, TCR act inactive, Pin1 inh inactive, gsp antag 35.5µM and TSHR antagonist inactive.
Screening C=CCn1c(SCc2ccc(C(=O)O)cc2)nc2sc(C)c(C)c2c1=O returned gsp ag inactive, TCR act inactive, Pin1 inh inactive, gsp antag inactive and TSHR antagonist inactive.
For OCCC1CN(Cc2cccn2-c2cccnc2)CCN1Cc1ccc(F)cc1 (centres undefined) the results were gsp ag inactive, TCR act inactive, Pin1 inh inactive, gsp antag inconclusive and TSHR antagonist inactive.
O=C(c1ccc(N2CCN(C(=O)c3cccc(F)c3)CC2)cc1)c1cccc(F)c1 was read as gsp ag inactive, TCR act inactive, Pin1 inh inactive, gsp antag 32µM and TSHR antagonist inactive.
Cc1ccc(NC(=O)CSc2nnc(Cc3cccn3C)n2-c2ccc(F)cc2)c(C)c1 was read as gsp ag inactive, TCR act inactive, Pin1 inh inactive, gsp antag 50µM and TSHR antagonist inactive.
For O=C(CN1CCN(C(=O)c2ccc(-c3nc4ccccc4s3)o2)CC1)Nc1ccccc1Cl the results were gsp ag inactive[15.4 µM], TCR act inactive, Pin1 inh inactive, gsp antag 17.8µM and TSHR antagonist inactive.
`CC(OC(=O)CN(C)S(=O)(=O)c1ccc(Cl)cc1)C(=O)Nc1cccc(Cl)c1` (centres undefined) gave gsp ag inactive, TCR act inactive, Pin1 inh inactive, gsp antag 40µM and TSHR antagonist inactive.
Screening CC(=O)c1ccccc1NC(=O)COC(=O)c1c(C)nn(-c2ccccc2)c1C returned gsp ag inactive, TCR act inactive, Pin1 inh inactive, gsp antag inconclusive and TSHR antagonist inactive.
`Cc1ccc(C)c(NC(=O)COC(=O)CCc2ccc(S(=O)(=O)N3CCOCC3)cc2)c1` gave gsp ag inactive[15.4 µM], TCR act inactive, Pin1 inh inactive, gsp antag inactive and TSHR antagonist inactive.
Screening CC(C)=CC(=O)OCc1csc(CC(=O)Nc2ccccc2C)n1 returned gsp ag inactive, TCR act inactive, Pin1 inh inactive, gsp antag inactive and TSHR antagonist inactive.
Screening CCOC(=O)c1ccc(-c2cc(C)no2)[nH]1 returned gsp ag inactive, TCR act inactive, Pin1 inh inactive, gsp antag inactive and TSHR antagonist inactive.
Screening CC(=O)Nc1cccc(C(=O)NCc2ccc3c(c2)CCN3C(=O)c2ccccc2)c1 returned Pin1 inh inactive.
For COc1ccc2[nH]cc(CCNC(=O)Nc3ccccc3)c2c1 the results were gsp ag inactive, TCR act inactive, Pin1 inh inactive, gsp antag inactive and TSHR antagonist inactive.
CN(C)S(=O)(=O)c1ccc(NC(=O)CN2CCCCCC2)cc1 was read as gsp ag inactive, TCR act inactive, Pin1 inh inactive, gsp antag inactive and TSHR antagonist inactive.
CC(=O)c1c(C)[nH]c(C(=O)OCc2csc(CC(=O)Nc3ccccc3C)n2)c1C was read as gsp ag inconclusive, TCR act inactive, Pin1 inh inactive, gsp antag 25µM and TSHR antagonist inactive.
`COc1ccccc1NC(=O)COC(=O)c1c(C)nn(-c2ccccc2)c1C` gave gsp ag inactive, TCR act inactive, Pin1 inh inactive, gsp antag 32µM and TSHR antagonist inactive.
Screening CCCc1nc(SCC(=O)Nc2cc(C)on2)c2ccccc2n1 returned gsp ag inactive, TCR act inactive, Pin1 inh inactive, gsp antag inactive and TSHR antagonist inactive.
CCOc1cc(/C=C/c2ccc3cccc([N+](=O)[O-])c3n2)cc(Cl)c1O was read as gsp ag inactive, TCR act inactive, Pin1 inh inactive, gsp antag inactive and TSHR antagonist -72.
Screening Cc1cccc(CC2CC(=O)N(c3nc4ccccc4s3)C2=O)c1 (centres undefined) returned gsp ag inactive, TCR act inactive, Pin1 inh inactive, gsp antag inactive and TSHR antagonist inactive.
Screening CC(=O)c1ccccc1OCC(O)CN1CCN(CCN2C(=O)c3cccc4cccc(c34)C2=O)CC1 (centres undefined) returned gsp ag inactive[15.4 µM], TCR act inactive, Pin1 inh inactive, gsp antag 32µM and TSHR antagonist inactive.
For CC1=C(C)CC(C(=O)NNC(=O)c2cccc(Cl)c2)C(C(=O)O)C1 (centres undefined) the results were gsp ag inactive, TCR act inactive, Pin1 inh inactive, gsp antag inactive and TSHR antagonist inactive.
`O=C(N/N=C/C(Cl)=C/c1ccccc1)c1cnccn1` gave gsp ag inactive, TCR act inactive, Pin1 inh inactive, gsp antag inactive and TSHR antagonist inactive.
Screening COc1ccc(O[C@H]2C=C[C@@H](c3ccccc3)O[C@@H]2COC(=O)CC/C(C)=N/O[C@@H](C)CN2CCCCc3nc(C)c(C)cc32)cc1 returned TSHR antagonist inactive.
`COCCCNC(=O)/C(C#N)=C/c1ccc(F)cc1` gave gsp ag inactive[15.4 µM], TCR act inactive, Pin1 inh inactive, gsp antag inactive and TSHR antagonist inactive.
Screening Cc1[nH]c2ccccc2c1C(=O)C(=O)N1c2ccccc2CC1C (centres undefined) returned gsp ag inactive, TCR act inactive, Pin1 inh inactive, gsp antag inactive and TSHR antagonist inactive.
